Measured potencies and affinities stand elsewhere.
What follows are compounds tested on Cryptococcus neoformans. Conditions: Concentration 32 ug.mL-1; ASSAY_TEST Inhibition of Fungal Growth; detection method Resazurin; Absorption (OD600-OD570); plate type 384well; NBS; CORNING #3640.

Compound | Inhibition
CCOc1ccc(NC(=O)Cn2nc3c(Sc4cccc(F)c4)nccn3c2=O)cc1 | -4.31%
Cc1ccc(C)c(Cn2nc3c(=O)n(-c4ccc(C)c(C)c4)ccn3c2=O)c1 | -10.52%
O=C(Cn1nc2c(N3CCOCC3)nc3ccccc3n2c1=O)Nc1ccccc1Br | -27.52%
O=c1c2sccc2n2c(=S)[nH]nc2n1CC1CCCO1 (stereo not given) | -5.63%
Cc1ccc(-c2ccc3nn(CC(=O)Nc4c(C)cccc4C)c(=O)n3n2)cc1C | -7.01%
CCc1cccc(NC(=O)Cn2nc3c(Sc4ccc(C)cc4C)nccn3c2=O)c1 | -23.88%
Cc1cc2nn(CC(=O)NCc3ccc4c(c3)OCO4)c(=O)n2c(Nc2ccccc2C)n1 | -19.18%
CCCn1c(=O)c2sccc2n2c(CCC(=O)NCCC34CC5CC(CC(C5)C3)C4)nnc12 | -25.69%
CC(C)(C)S(=O)(=O)c1ccc2nn(CC(=O)Nc3ccc4c(c3)OCO4)c(=O)n2n1 | -2.55%
CCc1nnc2c(S(=O)(=O)N(Cc3ccccc3C)c3ccc(Cl)cc3)cccn12 | -5.94%
Cc1ccc(C)c(Cn2nc3c(=O)n(-c4cccc(Cl)c4C)ccn3c2=O)c1 | -13.68%
CCOc1ccc(C(=O)CSc2nnc3c(=O)n(-c4cccc(OC)c4)ccn23)cc1 | -12.78%
CCOc1ccc(NC(=O)CSc2nnc3c(=O)n(-c4ccc(OCC)cc4)ccn23)cc1 | -11.05%
O=c1c2nn(Cc3ccccc3Cl)c(=O)n2ccn1-c1ccccc1 | -8.76%
CCc1nnc2c(SCC(=O)Nc3ccc(C(C)=O)cc3)nc3ccccc3n12 | -19.53%
N#Cc1ccccc1NC(=O)Cn1nc2c(Oc3ccccc3)nccn2c1=O | -5.65%
Cc1cc(NC(=O)Cn2nc3ccc(SC(C)(C)C)nn3c2=O)ccc1Br | -21.27%
CCc1nnc2c(S(=O)(=O)N(Cc3ccc(OC)c(F)c3)c3ccccc3)cccn12 | -3.11%
CCC(Sc1nnc2c(=O)n(-c3ccc(C)c(C)c3)ccn12)C(=O)Nc1cc(OC)ccc1OC (stereo not given) | -6.72%
COc1ccc(Cl)cc1NC(=O)CSc1nc2ccccc2n2c(C(C)C)nnc12 | -12.46%
COc1cccc(NC(=O)Cn2nc3c(Sc4ccccc4)nccn3c2=O)c1 | -6.51%
Cc1ccc(CN(c2cc(C)cc(C)c2)S(=O)(=O)c2cccn3c(C)nnc23)cc1 | -12.99%
Cc1ccc(Sc2nccn3c(=O)n(CC(=O)Nc4cccc(Cl)c4)nc23)c(C)c1 | -21.78%
COc1ccc(N(Cc2cccc(F)c2)S(=O)(=O)c2ccc3nnc(C)n3c2)cc1 | -3.46%
Cc1cc2nn(CC(=O)Nc3cc(F)ccc3C)c(=O)n2c(Nc2ccc(F)c(C)c2)n1 | -9.62%

Reference: ChEMBL document CHEMBL4513146, “CO-ADD screening of Karazin Kharkiv National University (Ukraine) compounds”
